Source: PubChem BioAssay (NCATS)
Inconclusive results are not listed. Where a call stands in place of a potency, no number is given. For part of these data: Results with a measured potency or affinity are listed apart. Calls of active or inactive are those of the source. Numbered stars: 1 amine (or outer) side, 2 acyl side, 3 side chain; on linkers, the order of the positions; unused ones are H or OH. Bridge positions count the residues as written; N and C are the ends. Square brackets hold non-standard residues; d marks the D form. Peptide text beside a SMILES is read from it. I, II: the chains in the order shown. Actinocin(9to1) = Cc1c2oc3c(C)ccc(C(=O)[*:1])c3nc-2c(C(=O)[*:2])c(N)c1=O; NMeV = CN[C@H](C(=O)O)C(C)C; Sar = CNCC(=O)O

What was measured:
[1] = Ebola virus entry assay, green fluorescence channel
[2] = Ebola virus entry assay, blue channel fluorescence
[3] = Ebola virus entry assay, green fluorescence channel; remark: listed apart in the source
[4] = Ebola virus entry assay, ratio channel readout
[5] = Ebola virus entry assay, ratio channel
[6] = Ebola virus entry assay, green channel fluorescence
[7] = Ebola virus entry assay, blue channel fluorescence; remark: listed apart in the source
[8] = Ebola virus entry assay, reporter ratio channel; AC50: Channel type: primary unless noted; outcome: Channel type: primary unless noted
[9] = Ebola virus entry assay, blue channel (ratio component)
[10] = Ebola virus entry cell assay, ratio channel
[11] = Immunotoxin (HA22) sensitization/mitigation study. Vehicle arm (PBS) (AID 1159510); conditions: cancer cells viability with PBS vehicle (HA22 study); series mostly up to 46.1 µM
[12] = Immunotoxin (SS1P) sensitization/mitigation study. Vehicle arm (DMEM) (AID 1159513); conditions: cell viability with vehicle (DMEM); series mostly up to 46.1 µM
[13] = High-throughput drug toxicity screening in the BPDCN cell line Gen2.2 (AID 1224824); conditions: Gen2.2 BPDCN cells; at 45.8 µM (top of the series);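 note: cells exposed to compounds for 48 h before reading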
Outline: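 Gen2.2, 500 cells/well, phenol red-free RPMI/10% FBS/Pen-Strep; 48 h cpd, 37 °C/5% CO2; CTG lum, 15 min RT. Norm: DMSO = 100%, bortezomib 9.2 uM final = 0%.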

[14] = High-throughput drug toxicity screening in the BPDCN cell line Cal-1 (AID 1224825); conditions: Cal-1 BPDCN cell viability, qHTS; at 45.8 µM (top of the series)
Outline: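 Cal-1 cells, 500 per well in phenol-red-free RPMI with 10% FBS, exposed to compounds for 48 hours at 37C, 5% CO2. Viability read by CellTiter-Glo luminescence; percent activity normalized to DMSO (100%) and 9.2 uM bortezomib final (0%).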

[15] = qHTS assay for measurement of the activity of small molecule inhibitors on Zika virus induced Caspase-3 activity in human astrocytoma cells (AID 1224859; active = well fitted inhibition curve with a large enough effect); conditions: SNB-19 ZIKV-induced caspase-3/7, luminescence, 6 h; series mostly up to 45.7 µM
Outline: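 SNB-19 astrocytoma cells, 250/well, pretreated 1 h with compounds, then Zika virus at 2 FFU/cell for 6 h at 37 C; Caspase-Glo 3/7 luminescence after 30 min; percent inhibition normalised to uninfected and infected controls.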

[16] = qHTS Screen of the MIPE 4.0 Collection Against Ewings Sarcoma (TC32) (AID 1259256; active = well fitted inhibition curve with a large enough effect; note: nearly all actives have a fitted effect of over 45% in size; note: potency is the fitted concentration of half-maximal effect); conditions: TC32 Ewing sarcoma viability, CellTiter-Glo, 48 h; series mostly up to 45.8 µM
Outline: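 Dose series incubated 48 h with cells in RPMI plus 5% FBS, glutamine and penicillin/streptomycin; cell viability then quantified via CellTiter-Glo.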

[17] = qHTS assay for measurement of the activity of small molecule inhibitors on Zika virus induced Caspase-3 activity in human iPSC derived neural progenitor cells (hNPCs) (AID 1224857; active = well fitted inhibition curve with a large enough effect; note: nearly all actives have a fitted effect of over 65% in size); conditions: hNPCs ZIKV-induced caspase-3/7, Caspase-Glo luminescence, 6 h; series mostly up to 45.7 µM
Outline: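 Human iPSC-derived neural progenitor cells pretreated 1 hr with compounds, then infected with Zika virus (2 FFU/cell) for 6 hours at 37 C. Caspase-3/7 measured by Caspase-Glo luminescence; % inhibition calculated from induction scaled to uninfected (0%) and infected (100%) wells.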

[18] = Ebola virus entry assay, blue channel fluorescence; remark: listed apart in the source
[19] = Ebola virus entry reporter assay, green channel fluorescence

## Nc1nc2c(ncn2COCCO)c(=O)[nH]1
[1]
  efficacy: -5.83% (inactive)
[2]
  outcome: inactive
[3]
  outcome: inactive
[4]
  outcome: inactive
[5]
  outcome: inactive
[6]
  outcome: inactive
[7]
  outcome: inactive
[8]
  outcome: inactive
[9]
  outcome: inactive
[10]
  outcome: inactive

## CN(C)C(=N)N=C(N)N
[1]
  efficacy: -14% (inactive)
[2]
  outcome: inactive
[3]
  outcome: inactive
[4]
  outcome: inactive
[5]
  outcome: inactive
[6]
  outcome: inactive
[7]
  outcome: inactive
[8]
  outcome: inactive
[9]
  outcome: inactive
[10]
  outcome: inactive
[11]
  Potency: inactive
[12]
  Potency: inactive

## CN(C)[C@@H]1C(=O)C(C(N)=O)=C(O)[C@@]2(O)C(=O)C3=C(O)c4c(O)cccc4[C@@](C)(O)[C@H]3C[C@@H]12
[1]
  efficacy: 106% (inactive)
[2]
  outcome: inactive
[3]
  outcome: inactive
[4]
  outcome: inactive
[5]
  outcome: inactive
[7]
  outcome: inactive
[8]
  AC50: 31.6 µM (active)
[10]
  outcome: inactive
[13]
  cell viability, % of control (lower = more cytotoxic): 333%
[14]
  viability (% of control): 83.2%
[15]
  outcome: inactive
[16]
  Potency: 6.62 µM (active)

## CCC(C(N)=O)N1CCCC1=O (stereo unspecified)
[1]
  efficacy: -12.2% (inactive)
[2]
  outcome: inactive
[3]
  outcome: inactive
[4]
  outcome: inactive
[5]
  outcome: inactive
[6]
  outcome: inactive
[7]
  outcome: inactive
[8]
  outcome: inactive
[9]
  outcome: inactive
[10]
  outcome: inactive
[17]
  Potency: inactive
[15]
  outcome: inactive

## O=C(O)c1ccc(-n2nc(-c3ccccc3O)nc2-c2ccccc2O)cc1
[1]
  efficacy: 48% (inactive)
[2]
  outcome: inactive
[3]
  outcome: inactive
[4]
  outcome: inactive
[18]
  outcome: inactive
[7]
  outcome: inactive
[8]
  outcome: inactive
[19]
  outcome: inactive
[10]
  outcome: inactive

## CC1(C)S[C@@H]2[C@H](NC(=O)[C@H](N)c3ccccc3)C(=O)N2[C@H]1C(=O)O
[1]
  efficacy: -14% (inactive)
[2]
  outcome: inactive
[3]
  outcome: inactive
[4]
  outcome: inactive
[5]
  outcome: inactive
[6]
  outcome: inactive
[7]
  outcome: inactive
[8]
  outcome: inactive
[9]
  outcome: inactive
[19]
  outcome: inactive
[10]
  outcome: inactive

## CCN(C(C)=O)c1cccc(-c2ccnc3c(C#N)cnn23)c1
[1]
  efficacy: 22.6% (inactive)
[2]
  outcome: inactive
[3]
  outcome: inactive
[4]
  outcome: inactive
[18]
  outcome: inactive
[6]
  outcome: inactive
[7]
  outcome: inactive
[8]
  outcome: inactive
[9]
  outcome: inactive
[10]
  outcome: inactive
[17]
  Potency: inactive
[15]
  outcome: inactive

## NCC1(CC(=O)O)CCCCC1
[1]
  efficacy: -9.69% (inactive)
[2]
  outcome: inactive
[3]
  outcome: inactive
[4]
  outcome: inactive
[5]
  outcome: inactive
[6]
  outcome: inactive
[7]
  outcome: inactive
[8]
  outcome: inactive
[9]
  outcome: inactive
[10]
  outcome: inactive
[13]
  cell viability, % of control (lower = more cytotoxic): 114%
[14]
  viability (% of control): 104%
[17]
  Potency: inactive
[15]
  outcome: inactive

## CC(=O)Nc1nnc(S(N)(=O)=O)s1
[1]
  efficacy: -19.1% (inactive)
[2]
  outcome: inactive
[3]
  outcome: inactive
[4]
  outcome: inactive
[18]
  outcome: inactive
[7]
  outcome: inactive
[8]
  outcome: inactive
[9]
  outcome: inactive
[19]
  outcome: inactive
[10]
  outcome: inactive

## O=C1NC(c2ccccc2)(c2ccccc2)C(=O)N1COP(=O)(O)O
[1]
  efficacy: -16% (inactive)
[2]
  outcome: inactive
[3]
  outcome: inactive
[4]
  outcome: inactive
[5]
  outcome: inactive
[6]
  outcome: inactive
[7]
  outcome: inactive
[8]
  outcome: inactive
[9]
  outcome: inactive
[19]
  outcome: inactive
[10]
  outcome: inactive

## CC(c1cc2ccccc2s1)N(O)C(N)=O (stereo unspecified)
[1]
  efficacy: -17.4% (inactive)
[2]
  outcome: inactive
[3]
  outcome: inactive
[4]
  outcome: inactive
[5]
  outcome: inactive
[6]
  outcome: inactive
[7]
  outcome: inactive
[8]
  outcome: inactive
[9]
  outcome: inactive
[19]
  outcome: inactive
[10]
  outcome: inactive
[11]
  Potency: inactive
[12]
  Potency: inactive

## O=C(O)c1cn(C2CC2)c2cc(N3CCNCC3)c(F)cc2c1=O
[1]
  efficacy: -9.16% (inactive)
[2]
  outcome: inactive
[3]
  outcome: inactive
[4]
  outcome: inactive
[6]
  outcome: inactive
[7]
  outcome: inactive
[8]
  outcome: inactive
[9]
  outcome: inactive
[19]
  outcome: inactive
[10]
  outcome: inactive

## CN1C(CCl)Nc2cc(Cl)c(S(N)(=O)=O)cc2S1(=O)=O (stereo unspecified)
[1]
  efficacy: -11.6% (inactive)
[2]
  outcome: inactive
[3]
  outcome: inactive
[4]
  outcome: inactive
[5]
  outcome: inactive
[6]
  outcome: inactive
[7]
  outcome: inactive
[8]
  outcome: inactive
[9]
  outcome: inactive
[10]
  outcome: inactive

## Cc1nc(-c2ccc(OCC(C)C)c(C#N)c2)sc1C(=O)O
[1]
  efficacy: 65.9% (inactive)
[2]
  outcome: inactive
[3]
  outcome: inactive
[4]
  outcome: inactive
[18]
  outcome: inactive
[7]
  outcome: inactive
[8]
  outcome: inactive
[9]
  outcome: inactive
[19]
  outcome: inactive
[10]
  outcome: inactive

## C=C1CC[C@@]2(O)[C@H]3Cc4ccc(O)c5c4[C@@]2(CCN3CC2CC2)[C@H]1O5
[1]
  efficacy: 46.6% (inactive)
[2]
  outcome: inactive
[3]
  outcome: inactive
[4]
  outcome: inactive
[5]
  outcome: inactive
[6]
  outcome: inactive
[7]
  outcome: inactive
[8]
  outcome: inactive
[9]
  outcome: inactive
[19]
  outcome: inactive
[10]
  outcome: inactive
[15]
  outcome: inactive

## CN1CCN(C(=O)O[C@H]2c3nccnc3C(=O)N2c2ccc(Cl)cn2)CC1
[1]
  efficacy: 27.7% (inactive)
[2]
  outcome: inactive
[3]
  outcome: inactive
[4]
  outcome: inactive
[18]
  outcome: inactive
[6]
  outcome: inactive
[7]
  outcome: inactive
[8]
  outcome: inactive
[9]
  outcome: inactive
[10]
  outcome: inactive
[13]
  cell viability, % of control (lower = more cytotoxic): 126%
[14]
  viability (% of control): 135%
[15]
  outcome: inactive
[16]
  Potency: inactive

## Cc1c2oc3c(C)ccc(C(=O)N[C@@H]4C(=O)N[C@H](C(C)C)C(=O)N5CCC[C@H]5C(=O)N(C)CC(=O)N(C)[C@@H](C(C)C)C(=O)O[C@@H]4C)c3nc-2c(C(=O)N[C@@H]2C(=O)N[C@H](C(C)C)C(=O)N3CCC[C@H]3C(=O)N(C)CC(=O)N(C)[C@@H](C(C)C)C(=O)O[C@@H]2C)c(N)c1=O (I: T[dV]P[Sar][NMeV] / II: T[dV]P[Sar][NMeV]; ester I:1-I:C, II:1-II:C; linker I:N-II:N via Actinocin(9to1))
[1]
  efficacy: 27.3% (inactive)
[2]
  outcome: inactive
[3]
  outcome: inactive
[4]
  outcome: inactive
[5]
  outcome: inactive
[6]
  outcome: inactive
[7]
  outcome: inactive
[8]
  outcome: inactive
[9]
  outcome: inactive
[10]
  outcome: inactive

## Cc1cccc(C)c1OCC(C)N (stereo unspecified)
[1]
  efficacy: -20.8% (inactive)
[2]
  outcome: inactive
[3]
  outcome: inactive
[4]
  outcome: inactive
[5]
  outcome: inactive
[6]
  outcome: inactive
[8]
  outcome: inactive
[9]
  outcome: inactive
[10]
  outcome: inactive
